44 sequences from publication PMC7819943, “Rice protein-binding microarrays: a tool to detect cis-acting elements near promoter regions in rice” can be followed below.

Over roughly 35,000 sequences, “fluorescence intensity (a.u.)” has its median near 10,000; the highest 2% begin near 52,000. This excerpt belongs to a sample that is enriched for the highest values.

For the experiment, the target named is T1, OsWOX13 (Oryza sativa, UniProt Q5QMM3 1-267).
T1 sequence: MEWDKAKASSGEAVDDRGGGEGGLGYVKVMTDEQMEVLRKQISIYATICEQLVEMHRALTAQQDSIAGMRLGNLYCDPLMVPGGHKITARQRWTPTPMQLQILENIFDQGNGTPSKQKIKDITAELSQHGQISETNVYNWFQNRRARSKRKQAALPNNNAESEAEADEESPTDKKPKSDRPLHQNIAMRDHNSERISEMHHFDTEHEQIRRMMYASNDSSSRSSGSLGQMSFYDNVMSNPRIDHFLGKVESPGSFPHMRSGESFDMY
The experiment is described as follows: protein-binding microarray (RPBM); PBS, 2% BSA, 51.3 ng/ul salmon testes DNA, 50 uM zinc acetate, 200 nM TF, 25 C, 1 h; high values mean tight binding. Particulars: protein: recombinant; tags: N-terminal polyhistidine and DsRed monomer fusion (pET32a); label: CyDye5-dUTP incorporated in the synthesized complementary strand; 3' TTTTT single-stranded linker to array surface; dsDNA, one strand shown. A digest of the protocol:
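Polyhistidine-tagged DsRed fusions of transcription factors, joined at the N-terminus, were expressed in E. coli BL21-CodonPlus and isolated on Ni–NTA. They were incubated at 200 nM for 1 h at 25 °C on a custom Agilent array, double-stranded and BSA-blocked, in PBS with 2% BSA, salmon testes DNA and 50 µM zinc acetate. The binding signal is per-feature fluorescence intensity (arbitrary units) read on an Axon 4000B scanner after washing.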
Turning to “ACTAATTAGACTTAAAAGATTTGTCTCATGATTTACTCCCCGGAGTCACCTAGTGCAG”, the binding signal was 56300 fluorescence intensity (a.u.).

As to “CAATGCTTGCTTGATTGGGAGCGCGTCGTCGAGGGCGTCGCGGAGTCACCTAGTGCAG”, the binding signal is 14400 fluorescence intensity (a.u.).

“GCTAATCATAGACTAATTAGACTCAAAAGATTAGTCTCGCCGGAGTCACCTAGTGCAG”: the binding signal is 52800 fluorescence intensity (a.u.).

Take “TAAATTTTGACTGATAAGTATAAGTATAAGCGAAAAGATTCGGAGTCACCTAGTGCAG”: the binding signal is 12400 fluorescence intensity (a.u.).

For “ATTTACCGCAACTGTAATTGAGATGGTTTTGAGATTTCATCGGAGTCACCTAGTGCAG”, the binding signal is 6850 fluorescence intensity (a.u.).

With “TGTGTTAAACTATATAATTTTCTCTAAAACATAATGGTACCGGAGTCACCTAGTGCAG”, the binding signal is 3720 fluorescence intensity (a.u.).

Regarding “TTTCTTAATTGTATTTCTATATGGACTTGATACCCTTCTTCGGAGTCACCTAGTGCAG”, the binding signal was 18900 fluorescence intensity (a.u.).

As to “ATTTAAATTTCCATCCTTAAATTTGAAGGTGATTTTGAGGCGGAGTCACCTAGTGCAG”, the binding signal is 21500 fluorescence intensity (a.u.).

For “TGAATAATTGACAATTTAACCAGACCATTAATTAATTGTTCGGAGTCACCTAGTGCAG”, the binding signal is 62400 fluorescence intensity (a.u.).

For the sequence “GGTAATTTGTCCGGTATTGAAAGTTTAGGGTGAGCAATGTCGGAGTCACCTAGTGCAG”, the binding signal was 22900 fluorescence intensity (a.u.).

Consider “ACTTAATTAATTACGTGTTAATGGACTGCTCCGTTTTCCGCGGAGTCACCTAGTGCAG”, for which the binding signal was 65500 fluorescence intensity (a.u.).

With “ACAAAACAAATTACAGATTCCGCCTGCAAATTATGAGACACGGAGTCACCTAGTGCAG”, the binding signal was 6510 fluorescence intensity (a.u.).

Take “TATGACAGGTGGGATTAGGTATTAATAGTGTAGTATGTAACGGAGTCACCTAGTGCAG”: the binding signal is 8510 fluorescence intensity (a.u.).

On to “GGCTTGATTTATTGATTTGTTCTTTAGTACTCCAGTTCAACGGAGTCACCTAGTGCAG”, for which the binding signal was 25700 fluorescence intensity (a.u.).

As to “GTTTAATGATAAATCTAGTAATATTAATTTTACATGATTGCGGAGTCACCTAGTGCAG”, the binding signal is 25600 fluorescence intensity (a.u.).

As for “GACATATTGTCACCGGTTTTGATTAGTTGTGGATATCTGGCGGAGTCACCTAGTGCAG”, the binding signal was 6960 fluorescence intensity (a.u.).

Turning to “TCCAATTGATTGCAAATCGATTCCTCACTCCTCTCTTATCCGGAGTCACCTAGTGCAG”, the binding signal is 57400 fluorescence intensity (a.u.).

In the case of “TGATTAACAGCAACCATAGACGGGACAGGCCAGCCCACCACGGAGTCACCTAGTGCAG”, the binding signal was 3260 fluorescence intensity (a.u.).

Consider “ATTGATTTGATTGTATTCATAATCATACAATTATCTTAGCCGGAGTCACCTAGTGCAG”, for which the binding signal is 65200 fluorescence intensity (a.u.).

In the case of “CAGATATAAATTGAGCGACTTCCAGAGTGATCAGCACTACCGGAGTCACCTAGTGCAG”, the binding signal was 7440 fluorescence intensity (a.u.).

As for “CACTATTAATTGTGCTTAGAGCAAGTTTAATAGTGTAGCCCGGAGTCACCTAGTGCAG”, the binding signal was 9860 fluorescence intensity (a.u.).

As to “TCCATAATTAGCAGCTGATTACTGTAGTATTACTGTAGCACGGAGTCACCTAGTGCAG”, the binding signal was 60800 fluorescence intensity (a.u.).

Regarding “AAGACGGTAATAGACTGTGCGAGTTGAACATGCAACTCTACGGAGTCACCTAGTGCAG”, the binding signal is 7360 fluorescence intensity (a.u.).

Turning to “AGGATCAAAATTGCATGATTTTGTATAGTTTAGGGATGAACGGAGTCACCTAGTGCAG”, the binding signal is 3210 fluorescence intensity (a.u.).

With “AGCAGCATAAATGCAATTAAATTTGTAGCAATCGAACATGCGGAGTCACCTAGTGCAG”, the binding signal was 4680 fluorescence intensity (a.u.).

With “CATGATGATAGTGATAGCAACTCAAGCAATACTAACGCACCGGAGTCACCTAGTGCAG”, the binding signal was 14700 fluorescence intensity (a.u.).

On to “CCTGATTTCCTCCTTTCAGTGAAGTGTTAAACCCTAGCTACGGAGTCACCTAGTGCAG”, for which the binding signal is 21500 fluorescence intensity (a.u.).

As for “AAGAATTAATTAATGTTTAACTAGATGGCCTTATTATCTCCGGAGTCACCTAGTGCAG”, the binding signal was 34300 fluorescence intensity (a.u.).

Turning to “CTGGTTCTTGATTATTATTAGGATTAGTTTGTTCCTTTGTCGGAGTCACCTAGTGCAG”, the binding signal was 16900 fluorescence intensity (a.u.).

On to “CTCGCCGTCCATCCTTCCCTGCGTCCAATCCCCACCCTCCCGGAGTCACCTAGTGCAG”, for which the binding signal is 60200 fluorescence intensity (a.u.).

Take “TGATAAATTTGATGTTTATATGTTAAATTATAGTAGTTTGCGGAGTCACCTAGTGCAG”: the binding signal is 17600 fluorescence intensity (a.u.).

Consider “TTTACTAAGCAATCAAGATAACCTGATGTGCCTATCCATCCGGAGTCACCTAGTGCAG”, for which the binding signal is 10200 fluorescence intensity (a.u.).

“ATAATTATTATGTCTGGTAGGATAGGATTTAGATGGTAAGCGGAGTCACCTAGTGCAG”: the binding signal was 5670 fluorescence intensity (a.u.).

Turning to “GCAAATTAATTAACTAATTAATTAAACACCCAACTAATCTCGGAGTCACCTAGTGCAG”, the binding signal was 63700 fluorescence intensity (a.u.).

“ATATAGATTTACGTTGGATTTATACTGATTCTAACCAAATCGGAGTCACCTAGTGCAG”: the binding signal is 13600 fluorescence intensity (a.u.).

Turning to “CAACACATGATTGCCGGGCTTTCTTCCCTCTCGTCCTGAGCGGAGTCACCTAGTGCAG”, the binding signal was 32000 fluorescence intensity (a.u.).

For the sequence “GATTTTGATAGGAATGTAAGTATAAAACAGAGGATTGTAACGGAGTCACCTAGTGCAG”, the binding signal is 3360 fluorescence intensity (a.u.).

Consider “TTTGTTAAATTTCTCAATTGATTCATAATTCTTTATTAGCCGGAGTCACCTAGTGCAG”, for which the binding signal is 10300 fluorescence intensity (a.u.).

For “TCGTAAATTTAAATCCATAGATTTAAGGAATACTTAGGCTCGGAGTCACCTAGTGCAG”, the binding signal was 25900 fluorescence intensity (a.u.).

“AGTGGCTGCCGAATTAATTGGATCGCGTGCTGCGTGCGTGCGGAGTCACCTAGTGCAG”: the binding signal is 5740 fluorescence intensity (a.u.).

On to “ACAAATTAGCTATTATATTGGCTATAGATGATTTGGAGTACGGAGTCACCTAGTGCAG”, for which the binding signal is 42300 fluorescence intensity (a.u.).

For “AATATACTTAATTACCTCTATTAGTTAATATACTTAACACCGGAGTCACCTAGTGCAG”, the binding signal is 12000 fluorescence intensity (a.u.).

Consider “CTTTAAAATTAATTAAATTTGAAAATTAGTAACGAGGGGACGGAGTCACCTAGTGCAG”, for which the binding signal is 26700 fluorescence intensity (a.u.).

In the case of “TTTGATTGTTTCCATTTGCAATTTCTAAATACGAACCTGCCGGAGTCACCTAGTGCAG”, the binding signal is 57500 fluorescence intensity (a.u.).
